{"source": "PubChem BioAssay AID425", "about": "(Sanford-Burnham Center for Chemical Genomics, 2006)", "note": "Among all 110,000 compounds or so, about 190 (0.17%) were called active. No stated cut-off is given here; in the data, active means inhibition above about 50%; inactive means the rest. For the sample, actives were picked, then their nearest neighbours and some compounds at random. Results with a measured potency or affinity are listed apart.", "data": [{"biological_target": "Dual specificity protein phosphatase 6 (Rattus norvegicus) (UniProt Q64346)", "sequence (Q64346 whole entry, looked up)": "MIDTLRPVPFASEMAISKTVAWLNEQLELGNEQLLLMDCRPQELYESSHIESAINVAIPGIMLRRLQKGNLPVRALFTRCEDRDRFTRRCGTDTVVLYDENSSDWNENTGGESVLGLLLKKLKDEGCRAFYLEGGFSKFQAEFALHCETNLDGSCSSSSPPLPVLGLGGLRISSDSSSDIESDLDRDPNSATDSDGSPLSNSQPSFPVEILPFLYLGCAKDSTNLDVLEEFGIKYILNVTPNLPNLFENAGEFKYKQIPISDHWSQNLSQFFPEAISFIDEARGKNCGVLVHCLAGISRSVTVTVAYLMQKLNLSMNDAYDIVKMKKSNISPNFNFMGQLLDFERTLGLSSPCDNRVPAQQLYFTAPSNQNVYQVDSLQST", "test": "inhibition of rat DUSP6 enzyme activity – biochemical, in vitro, primary screen (AID 425);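 further: plate controls were vehicle for no effect and reference inhibitor for full effect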", "conditions": "recombinant MKP-3 phosphatase activity, fluorescence; at 20 µM; active compounds read high", "values": [{"smiles": "O=C1c2ccccc2-c2onc3ccc(N4CCCCC4)c1c23", "inhibition": "10.8% (inactive)"}, {"smiles": "OCCCc1nc2ccccc2n1Cc1ccc2ccccc2c1", "inhibition": "3.2% (inactive)"}, {"smiles": "O=[N+]([O-])c1cccc2c1NC(c1ccccc1F)C1CC=CC21", "note": "(stereo not given)", "inhibition": "2.2% (inactive)"}, {"smiles": "COc1ccccc1/C=C1\\SC(=S)N(Cc2ccco2)C1=O", "inhibition": "0.9% (inactive)"}, {"smiles": "Cc1nc(=O)c(-c2ccccc2)c(C)n1-c1ccc(C(=O)O)c(O)c1", "inhibition": "3.2% (inactive)"}, {"smiles": "CCOc1cccc(=[O+]CC)c2c(C)oc(C)c12", "inhibition": "96.5% (active)"}, {"smiles": "Cc1ccc(-c2ccccc2)n1-c1ccc(Cl)c(C(=O)O)c1", "inhibition": "4.5% (inactive)"}, {"smiles": "Cc1cc(N2C(=O)NC(=O)/C(=C\\c3ccc([N+](=O)[O-])o3)C2=O)ccc1Br", "inhibition": "65.5% (active)"}, {"smiles": "Cc1cc(NC(=O)CSc2ccc(-c3nc4cc(C)c(C)cc4[nH]3)cn2)no1", "inhibition": "0.6% (inactive)"}, {"smiles": "O=C1NC(=S)N/C1=C\\c1ccc(-c2cccc([N+](=O)[O-])c2)o1", "inhibition": "0.1% (inactive)"}, {"smiles": "O=C1C(=Cc2ccc(I)o2)C(=O)c2ccccc21", "inhibition": "15.6% (inactive)"}, {"smiles": "COc1ccc(/C=C2/SC(=O)N(CC(=O)Nc3ccc(C)c(C)c3)C2=O)cc1OC", "inhibition": "3.6% (inactive)"}, {"smiles": "O=C(O)c1ccccc1NCN1C(=O)C2CC=C(Cl)CC2C1=O", "note": "(stereo not given)", "inhibition": "5.2% (inactive)"}, {"smiles": "COc1ccc(/C=C2\\SC(=O)N(CC(=O)Nc3ccc(C)cc3C)C2=O)cc1", "inhibition": "-0.5% (inactive)"}, {"smiles": "CCOc1ccccc1NC(=O)c1c(NC(=O)c2cccc(F)c2)sc2c1CCC(C)C2", "note": "(stereo not given)", "inhibition": "3.6% (inactive)"}, {"smiles": "Cc1ccccc1N(CC(=O)N1CCc2ccccc2C1)S(C)(=O)=O", "inhibition": "2.4% (inactive)"}, {"smiles": "C/C(=N\\OCC(=O)N=Nc1c(O)n(CN2CCN(C)CC2)c2ccccc12)c1cccs1", "inhibition": "-0.1% (inactive)"}, {"smiles": "CCC1=NN2C(=N)/C(=C/c3ccc(OCCOc4cccc(OC)c4)cc3)C(=O)N=C2S1", "inhibition": "-1.7% (inactive)"}, {"smiles": "Cc1cccc(N2C(=O)/C(=C/c3ccccc3[N+](=O)[O-])SC2=S)c1", "inhibition": "120% (active)"}, {"smiles": "O=C1/C(=C/c2ccc(-c3ccc(Cl)cc3C(=O)O)o2)Sc2ccccc21", "inhibition": "7.4% (inactive)"}, {"smiles": "O=[N+]([O-])c1ccc(C=NC23CN4CN(CN(C4)C2)C3)s1", "inhibition": "94.6% (active)"}, {"smiles": "CCOc1ccc(C(=O)NCc2ccc3c(c2)OCO3)cc1", "inhibition": "-3% (inactive)"}, {"smiles": "CCNc1nc(NS(=O)(=O)c2ccc(C)cc2)nc(SC)n1", "inhibition": "0.7% (inactive)"}, {"smiles": "COC(=O)c1ccc(C(=O)OC)c(N)c1", "inhibition": "-12.2% (inactive)"}, {"smiles": "CCN(CC)c1ccc(/C=N/NC(=O)Cn2nnc(-c3ccccc3)n2)c(O)c1", "inhibition": "0.8% (inactive)"}, {"smiles": "CN1C(=O)c2oc3ccc(Br)cc3c(=O)c2C1c1ccncc1", "note": "(stereo not given)", "inhibition": "2.2% (inactive)"}, {"smiles": "CC(=O)Nc1ccc(S(=O)(=O)NCC(C)NS(=O)(=O)c2ccc(NC(C)=O)cc2)cc1", "note": "(stereo not given)", "inhibition": "-11.4% (inactive)"}, {"smiles": "O=C1C=C/C(=N\\S(=O)(=O)c2ccc(Cl)c([N+](=O)[O-])c2)c2ccccc21", "inhibition": "57.6% (active)"}, {"smiles": "O=C(O)C1C2C=CC(O2)C1C(=O)Nc1ccccc1C(F)(F)F", "note": "(stereo not given)", "inhibition": "4.5% (inactive)"}, {"smiles": "O=C(O)c1cc(S(=O)(=O)O)ccc1O", "inhibition": "-4.1% (inactive)"}, {"smiles": "Cc1ccccc1NC(=O)CCCN1C(=O)/C(=C/c2cccc3c2OCO3)SC1=S", "inhibition": "4.3% (inactive)"}, {"smiles": "CCN(CC)c1ccc(N=Cc2cccc(O)c2O)cc1", "inhibition": "16.1% (inactive)"}, {"smiles": "O=C1NC(=O)/C(=C\\c2ccccc2Cl)S1", "inhibition": "-2.9% (inactive)"}, {"smiles": "CC(C)[C@H](NC(=O)Nc1ccc2c(c1)OCCO2)C(=O)O", "inhibition": "-0.5% (inactive)"}, {"smiles": "O=C(Cn1c(O)c(N=NC(=O)c2ccc([N+](=O)[O-])cc2)c2ccccc21)Nc1ccccc1", "inhibition": "0.9% (inactive)"}, {"smiles": "O=C(NCC1CCCO1)c1cc2nc(-c3ccc([N+](=O)[O-])cc3)cc(C(F)(F)F)n2n1", "note": "(stereo not given)", "inhibition": "95.8% (active)"}, {"smiles": "O=C(O)c1cccc(N2C(=O)c3ccc(Br)cc3C2=O)c1", "inhibition": "0.9% (inactive)"}, {"smiles": "CC(Cc1ccccc1)N=Cc1c(O)[nH]c2ccccc12", "note": "(stereo not given)", "inhibition": "3.3% (inactive)"}, {"smiles": "COc1cc(C(=O)O)c(-n2c(C)ccc2C)cc1OC", "inhibition": "5% (inactive)"}, {"smiles": "COc1ccc(C(=O)/C=C/c2c(Cl)cccc2Cl)cc1", "inhibition": "10.2% (inactive)"}, {"smiles": "COc1c(Cl)cc(C(=O)Nc2ccc(N3CCOCC3)cc2)cc1Cl", "inhibition": "3.1% (inactive)"}, {"smiles": "Cc1ccnc(NS(=O)(=O)c2ccc(NC(=O)c3cccc(I)c3)cc2)n1", "inhibition": "1.1% (inactive)"}, {"smiles": "COc1ccc(/C=C2\\NC(=O)c3ccccc3C2=O)cc1", "inhibition": "121% (active)"}, {"smiles": "CN(C)c1ccc(NC(=S)Nc2ccccc2)cc1", "inhibition": "0.8% (inactive)"}, {"smiles": "CCOc1ccc(N2C(=O)/C(=C/c3ccc(N(CC)CC)o3)C(=O)NC2=S)cc1", "inhibition": "-0.2% (inactive)"}, {"smiles": "O=C(O)C1Nc2c(Cl)cc(Cl)cc2C2C=CCC12", "note": "(stereo not given)", "inhibition": "98.5% (active)"}, {"smiles": "CCCC(=O)OCC(=O)Nc1cc(C(C)(C)C)nn1-c1ccccc1", "inhibition": "-0.4% (inactive)"}, {"smiles": "CCN1C(=O)NC(c2cccnc2)C(C(=O)OC)=C1C", "note": "(stereo not given)", "inhibition": "-5.5% (inactive)"}, {"smiles": "O=S(=O)(O)c1cccc2c(N=Cc3cc(Cl)cc(Cl)c3O)cccc12", "inhibition": "0.7% (inactive)"}, {"smiles": "NC(=O)c1ccccc1NC(=O)c1ccc(Cl)cc1[N+](=O)[O-]", "inhibition": "-1.7% (inactive)"}, {"smiles": "COc1ccc(-c2cc3ccccc3n2CC(O)CN2CCN(CCO)CC2)cc1", "note": "(stereo not given)", "inhibition": "-0.9% (inactive)"}, {"smiles": "O=C(O)c1cccc(-c2ccc(/C=N/Nc3ccc([N+](=O)[O-])cn3)o2)c1", "inhibition": "51.1% (active)"}, {"smiles": "Cc1cc([N+](=O)[O-])ccc1NCc1ccco1", "inhibition": "0.4% (inactive)"}, {"smiles": "O=C1NC(=O)N(c2ccc(Br)cc2)C(=O)/C1=C/c1ccco1", "inhibition": "46.2% (inactive)"}, {"smiles": "Oc1cccc(C=Nc2ccccc2)c1O", "inhibition": "120% (active)"}, {"smiles": "O=C1/C(=C/c2cc3c(cc2[N+](=O)[O-])OCO3)Sc2ccccc21", "inhibition": "-0.9% (inactive)"}, {"smiles": "CCn1c(SCC(=O)N/N=C/C=C/c2ccccc2)nc2ccccc21", "inhibition": "1.5% (inactive)"}, {"smiles": "Cc1ccc(C)n1-c1ccc(OCC(=O)O)cc1", "inhibition": "25.7% (inactive)"}, {"smiles": "Cc1ccc(N=C2NC(=O)/C(=C/c3ccc(O)c([N+](=O)[O-])c3)S2)cc1Cl", "inhibition": "82.6% (active)"}, {"smiles": "CN(C)CCC(=O)c1ccc(O)cc1", "inhibition": "3.3% (inactive)"}]}]}
